# Screens: PubChem BioAssay, National Center for Advancing Translational Sciences (NCATS)
# This is a sample that favours compounds with a hit; in the whole collection about 3.3% have one here.
# Sm TGR block: blocks Schistosoma mansoni thioredoxin glutathione reductase; purified TGR, DTNB reduction, TNB absorbance 405 nm; Potency, µM (series often up to 114 µM), for the others: at the top dose activity change, negative = inhibition, actives largely listed as inhibitors; 360,000 tested, 3% active; AID 485364; further: nearly all actives have a fitted effect of over 60% in size
#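 First, TGR (20 nM dispensed) and NADPH were mixed with compound. Second, a 15 min room-temperature incubation followed. Third, further NADPH and then DTNB were added to start the reaction. Finally, TNB absorbance was monitored kinetically.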
# AmpC no deterg: AmpC beta-lactamase inhibition without detergent | P00811 | AmpC nitrocefin hydrolysis, absorbance 480 nm, 0.0001% Triton | Potency, µM (doses to about 57.1 µM), without a hit: at the top dose activity change, negative = inhibition, usual class: inhibitors | 330,000 tested, 0.52% active | AID 485341;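 further: plate controls were no compound for no effect and no enzyme for full effect; nearly all actives have a fitted effect of over 20% in size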
# Target sequence (P00811 whole entry, looked up): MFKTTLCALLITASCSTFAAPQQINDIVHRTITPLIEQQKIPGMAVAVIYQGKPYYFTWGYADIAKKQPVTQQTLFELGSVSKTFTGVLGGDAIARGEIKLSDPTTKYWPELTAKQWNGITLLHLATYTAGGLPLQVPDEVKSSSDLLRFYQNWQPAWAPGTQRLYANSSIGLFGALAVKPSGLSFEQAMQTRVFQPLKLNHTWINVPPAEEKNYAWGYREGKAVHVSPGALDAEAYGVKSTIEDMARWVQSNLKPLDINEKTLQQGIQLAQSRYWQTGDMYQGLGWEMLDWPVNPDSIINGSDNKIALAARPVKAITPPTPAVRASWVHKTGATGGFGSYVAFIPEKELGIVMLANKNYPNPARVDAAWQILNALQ
#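 20 mM phosphate pH 7.0 + 0.01% (detergent screen) or 0.0001% Triton X-100; 5.3 nM AmpC reagent; cpd preinc 15 min RT; nitrocefin (800 uM stock) to start; A480 q20 s × 4 min; Activity was normalised to no-enzyme and no-compound control wells.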
# AmpC detergent: AmpC beta-lactamase inhibition with detergent present | P00811 | AmpC hydrolysis of nitrocefin, absorbance 480 nm, 0.01% Triton | Potency, µM (titrated, usually from 114 µM), for the others: top-dose activity change, negative = inhibition, most hits filed as inhibitors | 370,000 tested, 0.041% active;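 further: 0% = no-compound wells and -100% = no-enzyme wells; nearly all actives have a fitted effect of over 25% in size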
#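 AmpC (5.3 nM in the dispensed reagent) in 20 mM phosphate pH 7.0 with 0.01% (detergent screen) or 0.0001% Triton X-100 was preincubated with compounds for 15 min at room temperature. Nitrocefin was then added from an 800 uM solution, and hydrolysis was followed at 480 nm.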
# An asterisk follows results filed as active; ? = inconclusive; · = no result given; [ ] = dose if it differs, or a comment. The call rests on the fitted dose curve; in most records, active means well fitted curve in the direction sought with a large enough effect; inconclusive means small, poorly fitted or top-dose-only effect, or another doubt; inactive means no such curve, though single readings can be large; an effect the other way counts as inactive or inconclusive. Unless noted, on the % scale 0 is the no-effect control and ±100 the full control effect; potency means the concentration at half of the fitted maximal effect.
SMILES,Sm TGR block,AmpC no deterg,AmpC detergent
COc1ccc(N2CCN(C(c3ccccc3OC)c3nnnn3Cc3ccco3)CC2)cc1 (stereo not given),-8%,14%,8%
CSc1nc(Cl)cc(Nc2ccc(O)cc2)n1,-9%,-44%,0%
CCOc1ccc(-c2cc(C(=O)NCCc3ccccc3)c3c(-c4ccc(C)cc4)[nH]nc3n2)cc1,7%,·,-1%
CCOCCCNC(=S)N(CCO)Cc1cc2cc3c(cc2[nH]c1=O)OCCO3,-21%,-15%,4%
Cc1nn(-c2nnc(NC3CCCCC3)nn2)c(C)c1Br,1%,5%,100µM*
O=S(=O)(NCC(c1ccco1)N1CCCCC1)c1cccc(C(F)(F)F)c1 (stereo not given),-13%,1%,1%
Fc1ccc(-c2nnc(CSc3nnc4ccccn34)o2)cc1,-11%,-14%,-5%
COc1cc(NC(=S)N2CCC(C(N)=O)CC2)c(OC)cc1Cl,4%,-13%,4%
COc1ccc(N2CCN(CCCNC(=O)c3ccc(CS(=O)(=O)c4ccc(Cl)cc4)o3)CC2)cc1,-10%,146%,2%
CCN=C1SC(C(=O)Nc2cccc(Br)c2)CC(=O)N1CC (stereo not given),4%,-20%,-1%
CN(Cc1ccon1)C(=O)CC1C(=O)NCCN1Cc1ccccc1C(F)(F)F (stereo not given),?,8%,?
CCOC(=O)c1cc2c(ccn2C)n1CC(=O)N1C(C)CCCC1C (stereo not given),-4%,2%,8%
CCCN1C(=O)/C(=C/c2ccc(C)s2)NC1=S,?,-8%,?
COc1ccc(CC2=CC(=O)c3ccccc3C2=O)cc1,28µM*,-46%,-7%
O=C(Cn1cc2c(n1)CCCCC2)N1CCc2ccccc2C1,3%,0.56µM*,?
CCOc1cc(OCC)c(C(C)=O)cc1OCC,-6%,7%,-6%
CCOC(=O)c1ccc(CC(=O)c2ccc(O)cc2O)o1,-22%,-29%,2%
Cc1ccc(C(=O)NNC(=O)CCCN2C(=O)/C(=C/c3ccccc3Cl)SC2=S)cc1,-23%,32µM*,1%
CCN(CC)CCNC(=O)c1ccc(NC(=O)c2c(C)nn(-c3ccc(F)cc3)c2Cl)cc1,-12%,27%,-6%
CCOc1ccc(S(=O)(=O)Nc2cc(Sc3ncn[nH]3)c3oc(=O)sc3c2)cc1,-15%,5.6µM*,-7%
CC(C)Oc1ccc(C(=O)OCC(=O)c2ccc[nH]2)cc1,·,-14%,·
NS(=O)(=O)c1ccc(NC(=S)NC(=O)c2ccc3c(c2)OCO3)cc1,-5%,-1%,1%
COC(=O)c1cc(Cl)ccc1NC(=O)Cn1c(C)cc(C)c(C#N)c1=O,-1%,·,18%
CCOC(=O)c1ccccc1NC(=O)N1CCCn2nc(C)cc21,9%,·,-2%
C#CCNc1ccncc1S(=O)(=O)NC(=O)NC(C)C,22µM*,-16%,-5%
SMILES,Sm TGR block,AmpC no deterg,AmpC detergent
O=C(NN1C(=O)C2C(c3ccccc3)C=CC(c3ccccc3)C2C1=O)c1cccc(Br)c1 (stereo not given),-13%,-38%,-8%
COc1ccc(C(=O)NC(=S)NCCc2ccccc2)cc1,·,-36%,2%
CCOc1cc(C=C2C(=O)NC(=O)NC2=O)ccc1OS(=O)(=O)c1ccccc1,22µM*,-30%,-1%
CC1(C)Cc2c(C#N)c(N3CCN(C(=O)c4ccco4)CC3)nc(-c3ccco3)c2CS1,2.8µM*,57%,4%
COC1CCN(Cc2c(C(=O)N3CCc4ccccc4C3)nc3ccc(Cl)cn23)CC1,-36%,-7%,4%
C/C(=N\Nc1ccc(Cl)c(Cl)c1)c1ccc(-n2ccnc2)cc1,-16%,14µM*,0%
Cc1cccc(NC(=O)c2sc3nc(-c4ccccc4)cn3c2C)c1C,-7%,·,1%
Cc1ccc(NC(=O)CN(C)C(=O)CSc2nnnn2C)cc1,11%,-6%,-8%
Cc1onc(C(=O)NCCc2ccccc2)c1[N+](=O)[O-],?,-17%,2%
O=C(O)CCc1nc(-c2cccs2)no1,7%,-39%,?
C=CCNc1ncnc2c1[nH]c1ccc(C)cc12,-10%,13µM*,?
Cc1ccc(S(=O)(=O)N2CCCC2C(=O)OCc2ccccc2)cc1 (stereo not given),6%,-6%,?
O=C(Nc1nc(-c2ccc(Cl)s2)cs1)c1ccco1,40µM*,-28%[11.4 µM],-15%
COc1ccc(N2C(=O)C(Cl)=C(Nc3ccccc3OC)C2=O)cc1,-1%,-8%,-14%
CCOC(=O)C(=O)C1=C(N2CCOCC2)/C(=C\c2ccc(F)cc2)CC1,28µM*,-29%,-13%
COc1ccccc1CNC(=O)COC(=O)c1ccc(C)c(S(=O)(=O)N2CCOCC2)c1,-33%,-11%,1%
N/C(=N\OC(=O)CSc1ccccc1)c1cccc([N+](=O)[O-])c1,-17%,-20%,?
COc1cc(/C=C/C(=O)OCC(=O)NC(=O)NCc2ccco2)ccc1OC(F)F,·,20µM*,·
Cc1ccc(-c2cc(C(=O)Nc3cccc(S(=O)(=O)N(C)C)c3)c3ccccc3n2)o1,22µM*,1%,-5%
COc1ccc(CN2CCN(Cc3ccco3)CC2)cc1OC,-9%,-9%,-15%
CCOC(=O)C1CN(S(=O)(=O)c2ccc(OC)cc2)c2cc(S(=O)(=O)CC)ccc2O1 (stereo not given),15%,45%,?
CC1CCCCC1NC(=O)CN(C)S(=O)(=O)c1ccc2c(c1)CCC(=O)N2 (stereo not given),2%,2%,-4%
O=C(CSc1nc2ccsc2c(=O)n1Cc1ccccc1Cl)NCc1ccc(F)cc1,-4%,·,-3%
COc1ccc(C(=O)[C@H]2[C@H]3C(=O)N(c4ccc(C)cc4)C(=O)[C@H]3C3C=CC=NN32)cc1 (stereo not given in full),40µM*,81%,3%
O=C(N/N=C/c1ccc(F)cc1)c1cc(-c2ccco2)nc2ccccc12,11µM*,-54%,-11%
SMILES,Sm TGR block,AmpC no deterg,AmpC detergent
CN(CC(=O)NCCc1ccccc1)Cc1ccco1,0%,0%,-1%
O=C(NCc1ccco1)c1cc(-c2ccccc2)nn1CC1CC(c2cccc([N+](=O)[O-])c2)=NO1 (stereo not given),·,-16%,·
CCc1ccc(NC(=O)CSc2ccc(-c3ccco3)nn2)cc1,20µM*,-38%,-7%
CC(=O)Nc1ccc(NC(=O)C2CCCN2C(=O)Nc2ccc(F)cc2)cc1 (stereo not given),5%,-4%,-2%
COc1ccc(C2=CC(c3ccc(Cl)cc3)n3cnnc3N2)cc1OC (stereo not given),25µM*,109%,?
CCSC1=NC(C)(C)C=C(C)N1,-4%,?,-1%
CCc1ccc(S(=O)(=O)N/N=C\c2ccc3c(c2)OCO3)cc1,-7%,-48%,1%
CN(C)c1ccc(N2C(=O)CC(Nc3ccc(N4CCOCC4)cc3)C2=O)cc1 (stereo not given),?,-12%,?
COc1cccc(NC(=O)c2cc(-c3ccc(C)o3)nc3ccccc23)c1,35µM*,-27%,5%
CCOc1ccc(C(C)=O)cc1CC(C(N)=O)C(N)=O,-20%,-11%,-16%
